Assay outcomes as filed in PubChem BioAssay.
Hits are enriched below; roughly 4.2% of the tested compounds scored in any of these assays.
GDH-TPI counter = GDH-TPI coupling enzyme inhibitors, primary screen, artefact control for M. tuberculosis FBA inhibitor project, biochemical, absorbance, full deck | inhibition, % at 4.8 µM | AID 588335, 2011 | hit rate 1.2% among 360,000 | GDH-TPI coupled enzyme counterscreen, NADH absorbance; in the data active = inhibition above about 30%;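 note: 0% = DMSO wells and 100% = wells lacking the enzyme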
BJeLR lethal = MLPCN primary cell-based screen for lethality selective to Ras in HRASV12 cells; BJeLR (HRASV12) viability, CellTiter-Glo ATP luminescence, 48 h; inhibition, % (no concentration beside the values); hit rate 0.17% among 300,000; AID 1554, 2009; in the data active = inhibition above about 50%
RecA splice inh = Mtb RecA intein splicing inhibitors, primary screen, biochemical, fluorescence, HTS | Protein RecA (Mycobacterium tuberculosis (strain ATCC 25618 / H37Rv)), P9WHJ3 | cell-free RecA intein splicing | hit rate 0.75% among 290,000 | inhibition, % (test concentration not listed); in the data active = inhibition above about 30%;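 note: 0% = vehicle wells and 100% = reference inhibitor control wells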
Target sequence (P9WHJ3 whole entry, looked up, canonical isoform): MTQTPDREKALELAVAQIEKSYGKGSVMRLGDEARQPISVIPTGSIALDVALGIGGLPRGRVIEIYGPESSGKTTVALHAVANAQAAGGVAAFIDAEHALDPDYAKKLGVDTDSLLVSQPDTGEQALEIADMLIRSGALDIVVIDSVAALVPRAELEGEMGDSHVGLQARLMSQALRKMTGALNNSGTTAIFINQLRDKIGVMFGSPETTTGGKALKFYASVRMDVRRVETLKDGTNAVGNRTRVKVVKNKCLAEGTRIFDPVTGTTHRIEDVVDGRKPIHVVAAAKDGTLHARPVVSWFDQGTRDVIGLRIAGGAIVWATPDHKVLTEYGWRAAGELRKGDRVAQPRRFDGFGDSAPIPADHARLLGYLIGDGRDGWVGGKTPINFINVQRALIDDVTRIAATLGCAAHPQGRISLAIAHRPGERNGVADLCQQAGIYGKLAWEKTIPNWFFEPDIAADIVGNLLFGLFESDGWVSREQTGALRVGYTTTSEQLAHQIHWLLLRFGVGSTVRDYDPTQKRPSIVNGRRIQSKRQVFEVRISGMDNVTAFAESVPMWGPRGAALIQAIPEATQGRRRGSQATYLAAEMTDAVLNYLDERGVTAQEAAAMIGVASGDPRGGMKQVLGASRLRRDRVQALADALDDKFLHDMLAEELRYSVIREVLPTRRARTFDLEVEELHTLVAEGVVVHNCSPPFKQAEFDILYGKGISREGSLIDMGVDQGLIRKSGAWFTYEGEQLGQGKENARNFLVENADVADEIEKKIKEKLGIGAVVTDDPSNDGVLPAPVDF
Mtb FBA inh = Mtb FBA enzyme inhibitors, primary screen, biochemical, fluorescence, strain H37Rv | Fructose-bisphosphate aldolase (Mycobacterium tuberculosis (strain ATCC 25618 / H37Rv)), … | purified M. tuberculosis FBA, fluorescence read-out | inhibition, % at 1 µM | hit rate 2.3% among 360,000 | AID 588726, 2011; in the data active = inhibition above about 27%;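 note: 0% = vehicle and 100% = reference inhibitor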
PrPC surface inh = inhibitors of human cell surface prion protein PrPC, primary screen, cell-based, TR-FRET. Major prion protein (Homo sapiens), P04156. hit rate 0.43% among 370,000. inhibition, % at 13.8 µM. TR-FRET read-out; in the data active = inhibition above about 24%; note: 0% = median of the test wells and 100% = reference compound wells
Active calls of the source: *.

For O=C1c2ccccc2-c2c1nc1c([n+]2[O-])CCCC1 the results were GDH-TPI counter -6.2, BJeLR lethal -0.7, RecA splice inh 36.5*, Mtb FBA inh -1.3 and PrPC surface inh -2.2.
For S=c1[nH]nc(-c2ccc3ccccc3n2)o1 the results were GDH-TPI counter 38.1*, BJeLR lethal -5.3, RecA splice inh -1.5, Mtb FBA inh 3.4 and PrPC surface inh -0.8.
For Fc1ccc(-c2nnc(-c3ccc(Cl)cc3)o2)cc1 the results were GDH-TPI counter 6.1, BJeLR lethal 1.6, RecA splice inh 1.7, Mtb FBA inh 1.2 and PrPC surface inh 1.8.
`COc1ccc(-c2cc(-c3ccc(OC)cc3)nc(-c3ccc4c(c3)NC(=O)CO4)c2)cc1` gave GDH-TPI counter 31.5*, BJeLR lethal -4.0, RecA splice inh -0.4, Mtb FBA inh 1.1 and PrPC surface inh -5.2.
For CCOc1cccc(C(=O)Nc2nnc(-c3ccco3)s2)c1 the results were GDH-TPI counter 36.8*, Mtb FBA inh 12.5 and PrPC surface inh -0.4.
Screening Cc1ccc(N=Nc2c(N)nn3c(C)cc(C)nc23)cc1 returned GDH-TPI counter 39.5*, BJeLR lethal 1.2, RecA splice inh -2.9, Mtb FBA inh -7.1 and PrPC surface inh -14.7.
Cc1ccc(CN2CCSc3ccc(C(=O)NCCCN4CCOCC4)cc32)cc1 was read as GDH-TPI counter 8.6, BJeLR lethal 10.8, RecA splice inh -14.0, Mtb FBA inh 162.0* and PrPC surface inh 4.9.
For N#CC(C#N)=C1C=CC=CN1/C(=C\c1ccco1)C(=O)c1ccc(Cl)cc1 the results were GDH-TPI counter 44.4*, Mtb FBA inh 4.4 and PrPC surface inh -6.2.
For Cn1cc(C2(c3c[nH]c4ccccc34)CCN(C(=O)OC(C)(C)C)CC2)c2ccccc21 the results were PrPC surface inh 0.9.
COc1cccc(/C=C2\SC(=S)N(CCC(=O)N3CCCCC3CCO)C2=O)c1 (stereo not given) was read as GDH-TPI counter 21.4, BJeLR lethal -1.0, RecA splice inh 2.3, Mtb FBA inh -4.3 and PrPC surface inh 0.1.
For Cc1ccc(NC(=O)c2cc3c(s2)CCCC3)cc1S(=O)(=O)Nc1ccccc1Cl the results were GDH-TPI counter 27.3, BJeLR lethal -0.3, RecA splice inh 3.9, Mtb FBA inh 0.6 and PrPC surface inh 22.5.
For CN1C(C(=O)Nc2ccccn2)=C(O)c2ccccc2S1(=O)=O the results were GDH-TPI counter 33.3*, BJeLR lethal -11.7, RecA splice inh 1.1, Mtb FBA inh -2.2 and PrPC surface inh -4.4.
For Nc1c(Cl)ncnc1N/N=C/c1ccccn1 the results were PrPC surface inh -31.1.
`N#Cc1c(-c2ccccc2)[nH]c(=O)[nH]c1=O` gave GDH-TPI counter 4.8, BJeLR lethal 4.0, RecA splice inh 0.2, Mtb FBA inh 0.0 and PrPC surface inh -5.8.
For CCOC(=O)/C(C#N)=C/c1ccc(N2CCN(C)CC2)cc1 the results were GDH-TPI counter 12.2, BJeLR lethal -8.6, RecA splice inh -2.6, Mtb FBA inh -4.5 and PrPC surface inh -7.3.
Screening O=C1C2C3C=CC(C3)C2C(=O)N1CNc1ccc(O)cc1 (stereo not given) returned BJeLR lethal 2.4 and RecA splice inh 61.9*.
For CCOC(=O)C[n+]1ccc2c([nH]c3ccccc32)c1C the results were GDH-TPI counter 3.5, BJeLR lethal -0.2, RecA splice inh -71.9, Mtb FBA inh 134.9* and PrPC surface inh -0.6.
`O=S1(=O)c2ccccc2-c2c(nnn2Cc2ccccc2)CN1C1CC1` gave PrPC surface inh 0.3.
`CCOCCCNc1nc2nc3ccc(C)cn3c(=O)c2cc1C(=O)NCC1CCCO1` (stereo not given) gave GDH-TPI counter -7.8, BJeLR lethal -0.3, RecA splice inh inactive, Mtb FBA inh active and PrPC surface inh -49.7.
`C=COC(=O)c1sc2nc(C)cc(C)c2c1N` gave GDH-TPI counter 1.1, BJeLR lethal -9.2, RecA splice inh -20.2, Mtb FBA inh 134.2* and PrPC surface inh -4.4.
For Cc1ccc(NC(=S)Nc2ccc3nc(-c4ccccn4)c(-c4ccccn4)nc3c2)cc1C the results were GDH-TPI counter 31.5* and Mtb FBA inh -3.8.
